Results: ChEMBL document CHEMBL3988442, “University of Dundee, Small-Polar-MMV Screening Library” (2021)
Among all 48,000 compounds or so, about 13,000 (27%) showed an effect of 50% or more. Some of the results follow.

Each compound was assayed on Wolbachia pipientis (assay: Anti-Wolbachia Cell-Based Screen). Conditions: 5 µM.
Format: functional
Parameters: scale not given: in the data most compounds retested in dose-response had high values

SMILES | Percent Effect [%]
COc1ccc(C(=O)N2CCC(Nc3cccnn3)CC2)c(OC)c1 | -3.344
COc1ccc(OC)c(-n2cnnc2CN)c1 | -14.69
Cc1ncc(-c2ccnc(N3CCN(C)CC3)n2)c(-c2cccnc2)n1 | -5.726
CC(C)CCOCCNC(=O)Nc1ccc(F)c(C(N)=O)c1 | 86.61
CCCNC(=O)Cn1c(-n2nc(C)cc2C)nc(CCC)cc1=O | 109.3
Cc1cccc2cc(C(=O)N3CCC(F)(F)CC3)n(C)c12 | 5.497
CCCN1CCN(C(=O)c2ccc3ccccc3n2)[C@H]2CS(=O)(=O)C[C@H]21 | 2.901
O=C(NC[C@H]1OC[C@@H](NC2CCC2)[C@@H]1O)Nc1ccccc1 | 27.93
CCc1nnc(CN2CCCC2Cn2cc(C)cn2)o1 (stereo not drawn) | 107.1
CCc1nc2n(n1)CC(NCc1cc(OC)c3c(c1)OCO3)CC2 (stereo not drawn) | 105
Cc1oc(C)c(C(=O)NCc2ccccc2S(=O)(=O)N(C)C)c1C | -1.431
COC(=O)c1ccc(N2CCN(C(=O)c3ccn(C)c(=O)c3)CC2)cc1 | 7.353
c1ccn2c(C3CCCN(c4ncnc5c4CCNC5)C3)nnc2c1 (stereo not drawn) | -4.904
Cc1nc(O)cc([C@@H]2CN(S(=O)(=O)N(C)C)C[C@H]2c2ccccc2F)n1 | 136.9
CN(Cc1cccnc1)CC1CC12CCCC2 (stereo not drawn) | 103.1
Cc1cnn(CCCOc2ccc3c(c2)OCO3)c1 | -11.3
CCn1cnnc1CNC(=O)c1ccc(Cl)cc1F | 9.197
Cc1c[nH]c(CN(C)C(C(=O)O)c2c(F)cccc2OC(C)C)n1 (stereo not drawn) | 2.457
CC1=N[C@@]2(CC[C@@H]3CN(S(C)(=O)=O)C[C@@H]32)C(=O)N1CC(C)C | -10.09
COc1ccc(NC(=O)Cn2nc(C)c(C)cc2=O)cc1OC | -16.79
Cc1oncc1C(=O)N1CC[C@H]2[C@@H]1CCC(=O)N2CC1CC1 | 108
CC(C)c1ccc(CCC(=O)N(C)C2CCN(C)C2=O)cc1 (stereo not drawn) | -1.182
Cc1ccc(CNCC2CCCN2c2cccnn2)s1 (stereo not drawn) | 110.2
O=C(c1ccsc1)N1CCN(CC(O)c2cccc(F)c2)CC1 (stereo not drawn) | 8.058
CSc1nc(N)cc(N2C[C@@H]3CC[C@H](C2)N(CC2CC2)C3=O)n1 | 1.257
O=C(Cc1ccccc1)N1Cc2nccn2CC(CN2CCCC2)C1.O=C(O)C(F)(F)F (stereo not drawn) | 14.72

SMILES | Percent Effect [%]
Cc1ccc(N2N=C(C(=O)N(C)Cc3ccco3)NCC2=O)cc1 | 2.373
COc1ccccc1OC1CCN(C(=O)c2cnc(C)s2)CC1 | 3.926
CC(CO)NC(=O)Nc1ccc(CC#N)cc1 (stereo not drawn) | -17.07
O=C(c1cc(Br)c[nH]1)N1CCN(Cc2ccco2)CC1 | -4.103
COc1cc2[nH]c(C(=O)O)cc2c(OC)c1C | 98.44
COCCn1c2c(ccc1=O)CCN(Cc1ccoc1)CC2 | 106.6
Cc1nc(CN2CCc3ncnc(C4CCOC4)c3CC2)cs1.O=C(O)C(F)(F)F (stereo not drawn) | -5.983
c1cncc(CNc2ncnc3c2CCN(Cc2ccsc2)CC3)c1 | -11.45
O=C(CCN1CCNCC1)N1CCC2(CC1)c1ccccc1CC2O (stereo not drawn) | 4.718
Cc1nc(C)n(CC2CCCCN2CC(=O)Nc2ccncc2)n1 (stereo not drawn) | -2.552
COCCN1CCCn2cnc(CN(C)C(C)C)c2C1.O=C(O)C(F)(F)F.O=C(O)C(F)(F)F | 1.891
CN1CCN(CCCNC(=O)C2CCCCC2)CC1 | -13.83
c1cc(C2CCN(Cc3nc(-c4ccsc4)no3)CC2)[nH]n1 | -22.06
CN1CCCC(c2cccc(CCC(=O)NCc3ccccn3)n2)C1 (stereo not drawn) | 93.1
CCC[C@@H]1CN(S(=O)(=O)c2ccc(C)c(F)c2)C[C@H]1N(C)C | -4.153
CC(=O)N1Cc2ccccc2CC1C(=O)Nc1ccc(N(C)C)cn1 (stereo not drawn) | -0.765
CC(C)Cn1ncc2cc(C(=O)N(C)CCc3ccccc3)cnc21 | 7.152
COc1ccc(-c2cc(C3CCN(C(C)=O)CC3)ccn2)cc1 | 135.1
CC[C@@H]1N(Cc2ccc(OC)cc2)CCC[C@]12CCC(=O)N2CCOC.O=C(O)C(F)(F)F | 91.26
CC(CNC(=O)c1cccc(C#N)c1)N1CCc2ccccc21 (stereo not drawn) | -2.298
CS(=O)(=O)N1CC[C@@H](CC(=O)O)[C@@H](CC2=NCCc3cc(F)ccc32)C1 | -4.983
O=C(CS(=O)(=O)C1CCCC1)NC(c1ccc(F)cc1)C1CC1 (stereo not drawn) | 106.7
Cc1cc(NC(=O)CN2CCn3c(C)nnc3C2)no1 | 3.854
COCCCN1C(=O)CC[C@H]2CN(c3ccnc4ccccc34)CC[C@H]21 | -6.412
O=C1NCC(C(=O)Nc2ncc(Cc3ccc(F)cc3F)s2)N1 (stereo not drawn) | 122.8
O=C(CC1Cn2ncnc2NC1=O)Nc1cccc(C(F)(F)F)c1 (stereo not drawn) | 102.6

SMILES | Percent Effect [%]
CS(=O)(=O)CCC(=O)NC1CC(c2cccc(Cl)c2)C1 (stereo not drawn) | -6.793
O=C(O)C(F)(F)F.O=S(=O)(c1cccs1)N1CCCn2cnc(CN3CCCC3)c2C1 | -2.227
NC(=O)C(NC(=O)c1ccc(NC2CC2)nc1)c1ccccc1 (stereo not drawn) | 15.13
O=C(NC1CC1)N1CCc2ncnc(-c3ccncc3)c2CC1.O=C(O)C(F)(F)F | -17.44
COc1ccccc1N1CCCC(Nc2ncccn2)C1=O (stereo not drawn) | -13.39
CS(=O)(=O)c1ccc(CN2CCCC3(C2)C(=O)Nc2ccccc23)cc1 (stereo not drawn) | 12.45
COc1cc(C)ccc1S(=O)(=O)N1CC[C@](C)(O)[C@H](C)C1 | -18.99
Cc1nc(C)n(C2CCCN(C(=O)c3cccc4cn[nH]c34)C2)n1 (stereo not drawn) | 1.609
Cc1cc(C(=O)N2CCCC(c3nccn3C)C2)cc(S(N)(=O)=O)c1C (stereo not drawn) | 99.7
CCCOCC(=O)N1CCCN(Cc2csc(CC)n2)CC1 | 2.804
NC(=O)c1cccc(OCC(=O)N2CCCC(n3ccnc3)C2)c1 (stereo not drawn) | 113
Cc1csc2nc3n(c(=O)c12)CCN(C(=O)c1ccncc1)CC3 | 0.2415
O=C([C@H]1C[C@H]2OCC[C@H]2N(C(=O)C2CCOCC2)C1)N1CCCCO1 | -4.541
Fc1ccc(C2(NCc3ccccc3)CCOCC2)cc1 | -10.48
CN(C)c1ccc(CNC(=O)NCCc2cn3ccccc3n2)cn1 | 118.9
Cc1cnn(C2CN(Cc3noc(C4CC4)n3)C2)c1 | -0.9556
O=C(C1CCOC1)N1CCc2ncnc(C3CC3)c2CC1 (stereo not drawn) | 2.623
COc1ncccc1CNC(=O)Nc1ccc(N(C)C)nc1 | 102.4
CCN(CC)c1ncc2c(O)nc(C3CCNCC3)cc2n1 | 97.4
Cc1nc(CNC2CCc3nc(C(C)C)nn3C2)oc1C (stereo not drawn) | 22.08
Cc1nc(CN2CCCC(Nc3ncnc4ccsc34)C2)no1 (stereo not drawn) | 36.74
CCN1CC2(CCC1=O)CCN(Cc1nncn1C(C)C)CC2 | 3.317
CC(C)c1nn(C)c(N(C)C)c1CNCc1cscn1.Cl | -8.215
Cc1ccccc1CNC(=O)N1C[C@H]2C[C@H](C(=O)N(C)C)[C@@H](C1)O2 | -3.016
Cl.O=C(N1CCCC1)N1CCc2c(CNc3ncccn3)cncc2C1 | -8.095
O=C(c1ccnnc1)N1CC2(CCN(c3ncccn3)C2)C1 | -3.842

SMILES | Percent Effect [%]
O=C(O)C1(Oc2ccc(Cl)cc2)CCN(C2CCOCC2)CC1 | 109.8
CCc1ccc(C(=O)N2CCN(CC(C)O)CC2)o1 (stereo not drawn) | -6.937
Cc1cc(C(=O)N[C@H]2CC[C@@]3(CCC(=O)N3C)CC2)no1 | -27.57
O=C1CCC(C(=O)N2CCOC(Cc3ccccc3Cl)C2)=NN1 (stereo not drawn) | -0.3624
Cc1c(C(=O)NC2(C#N)CCCC2)nnn1-c1ccccc1Cl | -3.476
Cc1cccc(CN2CCN(C(=O)c3ccc(C)[nH]c3=O)CC2)c1 | -0.706
O=C(COCCc1ccccc1)N1CCCC(n2cccn2)C1 (stereo not drawn) | 5.674
CN(C)CCNC(=O)c1ccc(OC2CCN(S(C)(=O)=O)CC2)c(Cl)c1 | -4.841
COCc1noc(Cn2c(=O)[nH]c3ccccc32)n1 | 93.82
CNS(=O)(=O)c1ccc(CNC(=O)c2c(C)oc(C)c2C)cc1 | 84.51
O=C(NCCNc1cc(N2CCCC2)ncn1)c1cnccn1 | 10.51
O=C1CC2(CCN(Cc3ccoc3)C2)CN1c1ccc2c(c1)OCO2 (stereo not drawn) | 2.94
O=C(O)c1cc(-c2cccs2)nc2c(Cl)cnn12 | 80.97
Cc1nc2c(c(=O)n1C)CCN(C(=O)Cn1cccc1)CC2 | 14.88
CC(=O)N1N=C(c2ccccc2)OC1C(=O)NCCc1cccc(Cl)c1 (stereo not drawn) | 1.222
CN(C)C(=O)CNC(=O)c1ccc2c(-c3nccs3)noc2c1 | -0.7255
CCn1c(C2CCN(C(=O)c3cc(Cl)no3)CC2)nn(C)c1=O | 81.76
Cc1noc(C)c1CN1CC2(CCN(C(=O)c3ccc[nH]3)C2)CC1=O (stereo not drawn) | -7.535
Cc1cccc(OCCNC(=O)C(C)S(=O)(=O)c2ccccn2)c1 (stereo not drawn) | 5.338
Cc1cc(S(=O)(=O)NCC2CNCCOC2)c(C)cc1Cl (stereo not drawn) | -6.904
CCn1ccnc1CN1CCC(Oc2cccc(F)c2)(C(=O)O)CC1 | -6.452
N#Cc1cccnc1N1CCN(C(=O)CCC(=O)c2cccs2)CC1 | 2.306
CSc1ccc(C(=O)N2CC(=O)N(CC3CC3)CC(O)C2)cc1 (stereo not drawn) | 119.8
CCN1CCN(C(=O)c2c[nH]c(C(C)C)n2)c2ccccc21 | 16.43
c1cnc(NCc2noc3c2CN(C2CCOC2)CC3)nc1 (stereo not drawn) | -0.4343
